Source: the supplement of paper PMC12645437, “Orthogonal IMiD-Degron Pairs Induce Selective Protein Degradation in Cells” (ACS Chemical Biology, 2025)
In all, about 8,300 sequences were measured (“log2 fold change of degron read counts, EGFP-low vs EGFP+ sorted cells (limma voom), compound-induced degradation”: median about -1.1, highest 2% from about 3.2 on). Only a selection was taken, and the highest values are over-represented in it overall.

Biological target: T1, CRBN, Q96SW2
T1 chain: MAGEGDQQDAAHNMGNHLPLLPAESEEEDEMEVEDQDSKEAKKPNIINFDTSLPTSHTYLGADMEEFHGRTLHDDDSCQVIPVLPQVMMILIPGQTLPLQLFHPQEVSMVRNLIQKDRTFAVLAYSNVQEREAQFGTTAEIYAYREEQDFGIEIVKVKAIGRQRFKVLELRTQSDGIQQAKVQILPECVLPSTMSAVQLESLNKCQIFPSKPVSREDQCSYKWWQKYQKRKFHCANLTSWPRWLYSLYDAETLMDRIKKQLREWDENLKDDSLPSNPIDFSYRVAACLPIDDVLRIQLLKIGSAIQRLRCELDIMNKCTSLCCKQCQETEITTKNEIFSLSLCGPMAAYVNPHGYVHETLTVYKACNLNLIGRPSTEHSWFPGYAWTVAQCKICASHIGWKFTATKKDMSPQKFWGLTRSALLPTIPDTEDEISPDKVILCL
Test: log2 fold change of degron read counts, EGFP-low vs EGFP+ sorted cells (limma voom), compound-induced degradation; higher = more compound-induced degradation of the degron-EGFP fusion; degrons are variants of IKZF1/3 zinc finger 2; compound dose not given here
Details: Jurkat, 18 h
Protocol: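 Pooled library of 8380 IKZF3 ZF2 degron mutants (positions 146-167 varied within the IKZF3 130-189 degron; only the varied core is printed, flanks not printed) fused to EGFP with IRES-mCherry, lentivirally expressed in Jurkat cells. mCherry+ cells were treated with one IMiD compound for 18 h (dose not stated) and FACS-sorted into EGFP-low and EGFP+ populations. Degron sequences were counted by NGS, and log2FC (EGFP-low vs EGFP+) was estimated by limma voom over 3 biological replicates.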

[1] = compound: compound 19 (5-tert-butyl-thalidomide)
[2] = compound: compound 22 (5-morpholino-thalidomide)
[3] = compound: compound 33 (diphenyl IMiD analogue)
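Note: pooled lentiviral library of zinc finger degron-EGFP fusions in mCherry-positive Jurkat cells, FACS-sorted after compound exposure, with degron abundance counted by next-generation sequencing.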

In the case of FMCEQCGAYFTQKGNLLRHIKL [46F_47M_49E_50Q_52G_53A_54Y_55F_67L_, Q9UKT9], the “log2 fold change of degron read counts” value [1] is reported as -2.39, the “log2 fold change of degron read counts” value [2] is reported as -2.36 and the “log2 fold change of degron read counts” value [3] is reported as -0.295. The “log2 fold change of degron read counts” value (compound: thalidomide) was -2.25.

With LTCEICGFICTQKGNLLRHIKL [46L_47T_49E_50I_52G_53F_54I_55C_67L_, Q9UKT9] the “log2 fold change of degron read counts” value [1] was -0.462, the “log2 fold change of degron read counts” value [2] was -0.661 and the “log2 fold change of degron read counts” value [3] was 0.241. The “log2 fold change of degron read counts” value (compound: thalidomide) was 1.1.

For FKCDVCGAPFTQKGNLLRHIKL [46F_47K_49D_50V_52G_53A_54P_55F_67L_, Q9UKT9], the “log2 fold change of degron read counts” value [1] was -0.146, the “log2 fold change of degron read counts” value [2] was -0.607 and the “log2 fold change of degron read counts” value [3] was -2.1. The “log2 fold change of degron read counts” value (compound: thalidomide) was 0.295.

For FWCDVCGARFTQKGNLLRHIKL [46F_47W_49D_50V_52G_53A_54R_55F_67L_, Q9UKT9], the “log2 fold change of degron read counts” value [1] was 2.89, the “log2 fold change of degron read counts” value [2] was 3.6 and the “log2 fold change of degron read counts” value [3] was 0.211. For the same sequence, the “log2 fold change of degron read counts” value (compound: thalidomide) was 0.033.

FVCDVCGARFTQKGNLLRHIKL [46F_47V_49D_50V_52G_53A_54R_55F_67L_, Q9UKT9] was tested, and the “log2 fold change of degron read counts” value [1] was -0.856, the “log2 fold change of degron read counts” value [2] was 0.623 and the “log2 fold change of degron read counts” value [3] was -0.882. For the same sequence, the “log2 fold change of degron read counts” value (compound: thalidomide) was 0.963.

FHCDVCGARFTQKGNLLRHIKL [46F_47H_49D_50V_52G_53A_54R_55F_67L_, Q9UKT9] was tested, and the “log2 fold change of degron read counts” value [1] was 0.448, the “log2 fold change of degron read counts” value [2] was 0.585 and the “log2 fold change of degron read counts” value [3] was -1.42. The “log2 fold change of degron read counts” value (compound: thalidomide) was -1.6.

With FMCDVCGARFTQKGNLLRHIKL [46F_47M_49D_50V_52G_53A_54R_55F_67L_, Q9UKT9] the “log2 fold change of degron read counts” value [1] was -1.48, the “log2 fold change of degron read counts” value [2] was -1.88 and the “log2 fold change of degron read counts” value [3] was 0.0127. For the same sequence, the “log2 fold change of degron read counts” value (compound: thalidomide) was -0.773.

With FLCDVCGARFTQKGNLLRHIKL [46F_47L_49D_50V_52G_53A_54R_55F_67L_, Q9UKT9] the “log2 fold change of degron read counts” value [1] was -1.59, the “log2 fold change of degron read counts” value [2] was -2.29 and the “log2 fold change of degron read counts” value [3] was -1.43. The “log2 fold change of degron read counts” value (compound: thalidomide) was -0.242.

For FFCDVCGARFTQKGNLLRHIKL [46F_47F_49D_50V_52G_53A_54R_55F_67L_, Q9UKT9], the “log2 fold change of degron read counts” value [1] was 3.5, the “log2 fold change of degron read counts” value [2] was 3.15 and the “log2 fold change of degron read counts” value [3] was 0.549. The “log2 fold change of degron read counts” value (compound: thalidomide) was -0.102.

In the case of FGCDVCGARFTQKGNLLRHIKL [46F_47G_49D_50V_52G_53A_54R_55F_67L_, Q9UKT9], the “log2 fold change of degron read counts” value [1] is reported as 1.49, the “log2 fold change of degron read counts” value [2] is reported as -0.377 and the “log2 fold change of degron read counts” value [3] is reported as -1.65. For the same sequence, the “log2 fold change of degron read counts” value (compound: thalidomide) was -0.568.

In the case of FYCDVCGARFTQKGNLLRHIKL [46F_47Y_49D_50V_52G_53A_54R_55F_67L_, Q9UKT9], the “log2 fold change of degron read counts” value [1] is reported as 3.21, the “log2 fold change of degron read counts” value [2] is reported as 3.28 and the “log2 fold change of degron read counts” value [3] is reported as 0.5. For the same sequence, the “log2 fold change of degron read counts” value (compound: thalidomide) was -0.569.

With FDCDVCGARFTQKGNLLRHIKL [46F_47D_49D_50V_52G_53A_54R_55F_67L_, Q9UKT9] the “log2 fold change of degron read counts” value [1] was 0.864, the “log2 fold change of degron read counts” value [2] was -0.479 and the “log2 fold change of degron read counts” value [3] was -1.77. For the same sequence, the “log2 fold change of degron read counts” value (compound: thalidomide) was -0.643.

In the case of FCCDQCGAVFTQKGNLLRHIKL [46F_47C_49D_50Q_52G_53A_54V_55F_67L_, Q9UKT9], the “log2 fold change of degron read counts” value [1] is reported as -2.49, the “log2 fold change of degron read counts” value [2] is reported as -1.9 and the “log2 fold change of degron read counts” value [3] is reported as -0.705. The “log2 fold change of degron read counts” value (compound: thalidomide) was -2.14.

FECDVCGAHFTQKGNLLRHIKL [46F_47E_49D_50V_52G_53A_54H_55F_67L_, Q9UKT9] was tested, and the “log2 fold change of degron read counts” value [1] was -2.74, the “log2 fold change of degron read counts” value [2] was -4.09 and the “log2 fold change of degron read counts” value [3] was -1.55. For the same sequence, the “log2 fold change of degron read counts” value (compound: thalidomide) was -1.76.

For FECPQCGAPFTQKGNLLRHIKL [46F_47E_49P_50Q_52G_53A_54P_55F_67L_, Q9UKT9], the “log2 fold change of degron read counts” value [1] was -2.11, the “log2 fold change of degron read counts” value [2] was -2.37 and the “log2 fold change of degron read counts” value [3] was -1.67. The “log2 fold change of degron read counts” value (compound: thalidomide) was -1.19.

In the case of FMCNQCGAKFTQKGNLLRHIKL [46F_47M_49N_50Q_52G_53A_54K_55F_67L_, Q9UKT9], the “log2 fold change of degron read counts” value [1] is reported as -2.87, the “log2 fold change of degron read counts” value [2] is reported as -2.47 and the “log2 fold change of degron read counts” value [3] is reported as -2.42. For the same sequence, the “log2 fold change of degron read counts” value (compound: thalidomide) was -2.11.

In the case of LECEICGFGCTQKGNLLRHIKL [46L_47E_49E_50I_52G_53F_54G_55C_67L_, Q9UKT9], the “log2 fold change of degron read counts” value [1] is reported as -0.956, the “log2 fold change of degron read counts” value [2] is reported as -2.31 and the “log2 fold change of degron read counts” value [3] is reported as -1.15. For the same sequence, the “log2 fold change of degron read counts” value (compound: thalidomide) was -0.202.

With FMCDVCGAQFTQKGNLLRHIKL [46F_47M_49D_50V_52G_53A_54Q_55F_67L_, Q9UKT9] the “log2 fold change of degron read counts” value [1] was -1.67, the “log2 fold change of degron read counts” value [2] was -1.16 and the “log2 fold change of degron read counts” value [3] was 1.5. The “log2 fold change of degron read counts” value (compound: thalidomide) was -0.932.
